Assay outcomes deposited in PubChem by Broad Institute.
C diff HTS: inhibitors of Clostridium difficile growth. 0.25% of 86,000 active. growth activity, negative = inhibition, % at 16 µg/mL (by protocol). Clostridium difficile clinical isolate growth, OD600, 24 h; hits give low values. AID 1259249;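 active = mean growth activity at or below -80% and every replicate also at or below -80%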;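 note: 0% = DMSO wells and -100% = levofloxacin 16 µg/mL wells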
Numbers without * were called inactive; ! = not active in a repeat. This is one part of a sample in which hits are shown more often than they occur.

N#Cc1cccc(-c2ccc3c(c2)[C@H]2[C@H](CCN2C(=O)c2ccncc2)[C@@H](CO)N3)c1 was read as C diff HTS -2.8.
`C[C@@H]1CN([C@H](C)CO)C(=O)c2c(c3ccccc3n2C)-c2ccccc2CO[C@H]1CN(C)C(=O)[C@H](C)c1ccccc1` gave C diff HTS -0.1.
COc1ccc2c3c([nH]c2c1)[C@@H](CO)N(C(=O)Nc1ccc(F)cc1)CC31CN(S(=O)(=O)c2cccc(F)c2)C1 was read as C diff HTS -3.2.
COc1cccc(CN2C[C@@H]3N[C@H](C2)C3c2ccc(-c3ccccc3C)cc2)c1 (some centres undefined) was read as C diff HTS -95.7*.
For COc1ccc(C#Cc2ccc([C@H]3[C@@H](CO)N4CCCCN(C(=O)Nc5ccc(F)cc5)C[C@H]34)cc2)cc1 the results were C diff HTS 16.5.
For COc1cc(CN2CC3(CCN(S(=O)(=O)c4cccs4)CC3)c3c(n(C)c4cc(OC)ccc34)[C@@H]2CO)cc(OC)c1 the results were C diff HTS 9.6.
CCCNC(=O)C[C@@H]1C[C@@H]2c3cc(NC(=O)Cc4ccncc4)ccc3O[C@@H]2[C@H](CO)O1 was read as C diff HTS -1.3.
For O=C(NCC[C@@H]1CC[C@H](NC(=O)C2CCC2)[C@H](CO)O1)Nc1ccc(Cl)cc1 the results were C diff HTS -0.8.
Screening O=C(c1ccncc1)N1C[C@@H]2N[C@H](C1)C2c1ccc(/C=C/c2ccccc2)cc1 (some centres undefined) returned C diff HTS -1.3.
COc1ccc2c3c([nH]c2c1)[C@H](CO)N(Cc1ccccc1F)CC31CCN(CC2CC2)CC1 was read as C diff HTS 5.4.
For COc1ccccc1C#Cc1ccc2c(c1)[C@H]1[C@H](CCN1C(=O)c1ccccc1)[C@H](CO)N2 the results were C diff HTS 2.0.
N#Cc1ccc(-c2ccc(C3[C@@H]4CN(C(=O)Nc5ccc(C(F)(F)F)cc5)C[C@H]3N4)cc2)cc1 (some centres undefined) was read as C diff HTS -96.1*!.
`O=C(c1cccnc1)N1CC[C@@H]2[C@H]1c1cc(-c3cccc(F)c3)ccc1N[C@@H]2CO` gave C diff HTS -5.3.
Screening COc1ccc(C#Cc2ccc([C@@H]3[C@@H](CO)N4CCCCN(C(=O)Nc5ccc(F)cc5)C[C@H]34)cc2)cc1 returned C diff HTS 32.2.
`COc1ccc(CN(C)C[C@H]2OCCCC[C@@H](C)Oc3ccc(NC(=O)Nc4ccc(C(F)(F)F)cc4)cc3C(=O)N([C@@H](C)CO)C[C@@H]2C)cc1` gave C diff HTS -101.0*.
Screening COc1ccc2c3c([nH]c2c1)[C@H](CO)N(C(=O)CN1CCOCC1)CC31CCN(C(C)=O)CC1 returned C diff HTS -3.6.
Screening COc1ccc(CN(C)C[C@@H]2OCCCC[C@@H](C)Oc3ccc(NC(=O)Nc4cccc5ccccc45)cc3C(=O)N([C@H](C)CO)C[C@H]2C)cc1 returned C diff HTS 25.3.
COc1ccc2c3c([nH]c2c1)[C@@H](CO)N(C(=O)Nc1c(C)noc1C)CC31CN(CC2CC2)C1 was read as C diff HTS 16.8.
COc1ccc2c3c([nH]c2c1)[C@@H](CO)N(C(=O)CN(C)C)CC31CCN(Cc2ccccc2)CC1 was read as C diff HTS 6.2.
Screening C[C@@H]1CN([C@H](C)CO)C(=O)c2cccc(NC(=O)Nc3ccc(C(F)(F)F)cc3)c2O[C@@H]1CN(C)Cc1ccc(Oc2ccccc2)cc1 returned C diff HTS -25.4.
Screening Cc1cccc(S(=O)(=O)N2C[C@@H]3N[C@H](C2)C3c2ccc(-c3cccnc3)cc2)c1 (some centres undefined) returned C diff HTS -15.3.
For CO[C@H]1CN(C)C(=O)c2cc(NC(=O)Nc3ccc(Cl)cc3)ccc2OC[C@@H](C)NC[C@@H]1C the results were C diff HTS -0.2.
For O=S(=O)(c1ccc(F)cc1)N1C[C@@H]2N[C@H](C1)C2c1ccc(/C=C/c2ccccc2)cc1 (some centres undefined) the results were C diff HTS -98.8*!.
`CO[C@H]1CN(C)C(=O)c2cc(NC(=O)Nc3ccccc3)ccc2OC[C@H](C)NC[C@H]1C` gave C diff HTS -2.7.
For C[C@@H]1CN([C@H](C)CO)C(=O)c2cc(NC(=O)Nc3ccc(C(F)(F)F)cc3)ccc2O[C@@H](C)CCCCO[C@@H]1CN(C)Cc1ccc2c(c1)OCO2 the results were C diff HTS -42.2.
`O=C(NCC[C@@H]1CC[C@@H](NC(=O)C2CC2)[C@@H](CO)O1)Nc1ccc(C(F)(F)F)cc1` gave C diff HTS -84.7*.
O=C(Nc1cccc(Cl)c1)N[C@H]1CC[C@@H](CCNC(=O)C2CCOCC2)O[C@H]1CO was read as C diff HTS 1.8.
Screening C[C@@H]1CCCCO[C@@H](CN(C)Cc2ccc3c(c2)OCO3)[C@H](C)CN([C@H](C)CO)C(=O)c2cc(NC(=O)Nc3ccc(C(F)(F)F)cc3)ccc2O1 returned C diff HTS -94.8*.
O=C(NCC[C@H]1CC[C@H](NC(=O)C2CC2)[C@@H](CO)O1)Nc1ccc(Cl)cc1 was read as C diff HTS -0.8.
O=C(NCC[C@@H]1CC[C@@H](NC(=O)C2CCC2)[C@@H](CO)O1)Nc1ccc(Cl)cc1 was read as C diff HTS 3.3.
CC(C)CC#Cc1ccc([C@H]2[C@@H](CO)N3CCCCN(C(=O)Nc4ccccc4)C[C@H]23)cc1 was read as C diff HTS -87.5*.
